Screening data (PubChem BioAssay)
In the library only some 1.5% were active in any assay of this set; here they are far more common.
GC-B act = GC-B (human) receptor activation | activation, % at 10 µM | 370,000 compounds, 0.11% hits | HEK293-GC-B cells, CNP EC30, cGMP TR-FRET; 0% at EC30 CNP, 100% saturating CNP | AID 1920062 | P20594;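 active = activation at 10 µM reaching about 35% in either raw or pattern-adjusted values, limit read from the data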
NadD block = NadD (S. aureus) enzyme inhibition; purified NadD enzyme, colorimetric absorbance read-out; inhibition, % at 20 µM; 360,000 compounds, 0.78% hits; AID 602399; in the data active = inhibition above about 26%
Neddyl block = cullin neddylation inhibition; TR-FRET cullin neddylation, biochemical; inhibition, % at 25 µM; 360,000 compounds, 0.58% hits; in the data active = inhibition above about 36%
NPR1 activator = GC-A (human) enzyme activation; HEK293 GC-A cells, cGMP TR-FRET, EC30 ANP; 0% at EC30 ANP, 100% saturating ANP; activation, % at 10 µM; 370,000 compounds, 0.14% hits; in the data active = activation above about 40%
Numbers stand for hits; – = inactive; · = not tested or not shown; ! = a repeat was not active.

SMILES	GC-B act	NadD block	Neddyl block	NPR1 activator
c1ccc(-c2nc3cnccn3c2Nc2ccc3c(c2)OCCO3)cc1	36	–	–	45
Cc1cccn2c(=O)c(C=Nc3ccc(Cl)cc3)c(NCCO)nc12	–	–	–	–
Cc1ccc(-c2nn(CC(=O)O)c(=O)c3ccccc23)cc1	–	–	–	–
O=C(CSc1nnc(-c2ccc(Cl)cc2)n1-c1ccccc1)Nc1ccc2c(c1)OCCO2	–	·	·	–
CCCC1=C/C(=C/c2ccc(-c3ccccc3OC)o2)C(=O)O1	–	40	·	–
O=C(O)c1c(-c2ccccc2)oc2ccc(O)cc12	–	–	·	–
CC(Oc1ccccc1)C(=O)N1CCN(c2ccc(N3CCCCC3)nn2)CC1 (configuration not stated)	–	–	46	–
OC[C@@H]1CN(Cc2ccco2)C[C@H](n2cnc3c(Nc4ccccc4)ncnc32)O1	–	–	42.6	–
COc1cc(-c2nc(-c3ccc4c(c3)-c3ccccc3S4(=O)=O)c(-c3ccccc3)[nH]2)cc(OC)c1O	–	35	–	–
Cc1ccccc1C1C(C#N)=C2N=C(N)c3ccccc3N2C2=C1C(=O)CCC2 (configuration not stated)	38	–	–	–
COC(=O)C1CN(C2CC2)CCS(=O)(=O)N1Cc1cn(Cc2ccccc2)nn1 (configuration not stated)	–	·	·	–
O=C(Nc1cccc(-c2cn3ccccc3n2)c1)c1cccc(Cl)c1	–	–	41	–
CC(C)(C)NC(=O)[C@@H](c1cccnc1)N(C(=O)c1ccco1)c1ccc(C(C)(C)C)cc1	–	·	·	–
CCN1Cc2nnn(Cc3ccccc3)c2-c2cc(F)ccc2S1(=O)=O	–	·	·	–
Cc1ccc(-n2c(C)cc(/C=N/NC(=O)Cn3c4ccccc4c(=O)c4ccccc43)c2C)cc1	–	37	·	–
Nc1[nH]n2c(=O)cc(-c3ccccc3)nc2c1N=Nc1ccccc1	–	30.7	–	–
Cc1ccc2nc(CSc3nc(C)cc(C)c3C#N)[nH]c2c1	–	–	47.6	–
CC(C)C(=O)NC(c1ccco1)c1ccc2cccnc2c1O (configuration not stated)	–	–	–	–
N#CCCN(Cc1ccccc1)C(c1ccnc2ccccc12)c1nnnn1-c1ccc2c(c1)OCCO2 (configuration not stated)	–	–	–	–
N#CCCN1CCN(C(=S)c2ccc(-c3cccc(Cl)c3)o2)CC1	73	–	–	–
CCOc1ccc(C2C(C(=O)c3ccc(C)o3)=C(O)C(=O)N2c2nc(C)c(C(=O)OC)s2)cc1 (configuration not stated)	–	–	–	44
COC(=O)c1ccc2nc(-c3ccccc3)c(Cc3ccccc3)n2c1	–	·	·	–
O=C1c2ccccc2C(Nc2ccc3c(c2)OCO3)N1Cc1ccco1 (configuration not stated)	–	–	–	41
Cc1cc(/C=c2\sc3nc4ccccc4n3c2=O)c(C)n1-c1ccc(C(=O)O)cc1	–	–	40.4	–
CC(=O)c1c(C)nc2ccc(Br)cc2c1-c1ccccc1	–	–	–	–
SMILES	GC-B act	NadD block	Neddyl block	NPR1 activator
Cc1ccc(O)c(C(C)c2c[nH]c3ccccc23)c1 (configuration not stated)	–	·	·	–
O=c1c2sc3nc(N4CCOCC4)c4c(c3c2nnn1Cc1ccccc1)CCCC4	–	–	·	–
COc1ccc(-n2c(SCC(=O)c3ccc4ccccc4c3)nnc2-c2ccccc2)cc1	–	·	·	–
CCOC(=O)CCSc1nc(-c2ccc3c(c2)OCO3)cc(C(F)(F)F)c1C#N	–	–	–	42
Cc1ccc(Cc2c(-c3ccc(Br)cc3)nc3cc(C)ccn23)cc1	45.7	–	–	–
C[C@@H]1OC(C2CCCCC2)N(C)[C@H]2C[C@H]3c4cc(-c5ccc6c(c5)OCO6)ccc4CCN3C[C@@H]12 (some centres not stated)	–	·	·	–
CNc1ccccc1/C(O)=C(\C#N)C(=O)NCc1cccc2ccccc12	–	·	·	–
O=C(N/N=C/c1ccc(O)cc1O)c1ccc(CN2C(=O)c3cccc4cccc2c34)cc1	–	44	·	–
COC(=O)c1ccc2nc(-c3ccccc3)c(Cc3ccc(C)cc3)n2c1	39	–	·	–
CCCC[n+]1ccn(-c2nc3ccccc3nc2[N-]S(=O)(=O)c2ccc(C)cc2)c1	–	–	–	–
